The full list was thinned out, with the strongest signals kept by preference.
Columns and labels:
Experiment in all cases: glycan array binding signal (z-score within array); higher = stronger binding
Conditions in all cases: glycan notation: IUPAC condensed, linker removed
[1] = target: Fuc(a1-2)Gal(b1-3)GlcNAc
Method in brief: (§1)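 The Consortium for Functional Glycomics database supplied 3228 glycan arrays, of which those lacking an available protein sequence were dropped. The binding signal, a within-array Z-score, was averaged across arrays of the same protein sequence and across linkers. Negative scores can be read as non-binding.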

[2] = target: Fuc(a1-2)Gal(b1-3)GlcNAc(b1-3)Gal(b1-4)Glc
Method in brief: as §1

[3] = target: Fuc(a1-2)Gal(b1-3)GlcNAc(b1-3)[Gal(b1-4)GlcNAc(b1-6)]Gal(b1-4)Glc
Method in brief: as §1

[4] = target: Fuc(a1-2)Gal(b1-3)[Fuc(a1-4)]GlcNAc(b1-2)Man(a1-3)[Fuc(a1-2)Gal(b1-3)[Fuc(a1-4)]GlcNAc(b1-2)Man(a1-6)]Man(b1-4)GlcNAc(b1-4)[Fuc(a1-6)]GlcNAc(b1-4)[Fuc(a1-6)]GlcNAc
Method in brief: as §1

[5] = target: Fuc(a1-2)Gal(b1-3)[Fuc(a1-4)]GlcNAc(b1-3)[Fuc(a1-3)[Gal(b1-4)]GlcNAc(b1-6)]Gal(b1-4)Glc
Method in brief: as §1

[6] = target: Fuc(a1-2)Gal(b1-4)Glc6S
Method in brief: as §1

[7] = target: Fuc(a1-2)[Gal(a1-3)]Gal(b1-4)GlcNAc
Method in brief: as §1

[8] = target: Fuc(a1-2)[Gal(a1-3)]Gal(b1-4)[Fuc(a1-3)]GlcNAc
Method in brief: as §1

[9] = target: Fuc(a1-2)[GalNAc(a1-3)]Gal(b1-3)GlcNAc(b1-6)GalNAc
Method in brief: as §1

[10] = target: Fuc(a1-2)[GalNAc(a1-3)]Gal(b1-4)GlcNAc(b1-2)Man(a1-3)[Fuc(a1-2)[GalNAc(a1-3)]Gal(b1-4)GlcNAc(b1-2)Man(a1-6)]Man(b1-4)GlcNAc(b1-4)[Fuc(a1-6)]GlcNAc
Method in brief: as §1

[11] = target: Fuc(a1-2)[GalNAc(a1-3)]Gal(b1-4)GlcNAc(b1-3)Gal(b1-4)GlcNAc
Method in brief: as §1

[12] = target: Fuc(a1-3)[Gal3S(b1-4)]GlcNAc6S
Method in brief: as §1

[13] = target: Gal(a1-3)Gal(b1-3)[Fuc(a1-4)]GlcNAc(b1-2)Man(a1-3)[Gal(a1-3)Gal(b1-3)[Fuc(a1-4)]GlcNAc(b1-2)Man(a1-6)]Man(b1-4)GlcNAc(b1-4)GlcNAc
Method in brief: as §1

[14] = target: Gal(b1-3)GlcNAc(b1-2)Man
Method in brief: as §1

[15] = target: Gal(b1-3)GlcNAc(b1-2)Man(a1-3)[GlcNAc(b1-4)][Gal(b1-3)GlcNAc(b1-2)Man(a1-6)]Man(b1-4)GlcNAc(b1-4)GlcNAc
Method in brief: as §1

[16] = target: Gal(b1-3)GlcNAc(b1-3)Gal(b1-4)GlcNAc(b1-2)Man(a1-3)[Gal(b1-3)GlcNAc(b1-3)Gal(b1-4)GlcNAc(b1-2)Man(a1-6)]Man(b1-4)GlcNAc(b1-4)GlcNAc
Method in brief: as §1

[17] = target: Gal(b1-3)GlcNAc(b1-3)Gal(b1-4)GlcNAc(b1-2)[Gal(b1-3)GlcNAc(b1-3)Gal(b1-4)GlcNAc(b1-6)]Man(a1-6)[Gal(b1-3)GlcNAc(b1-3)Gal(b1-4)GlcNAc(b1-2)Man(a1-3)]Man(b1-4)GlcNAc(b1-4)[Fuc(a1-6)]GlcNAc
Method in brief: as §1

[18] = target: Gal(b1-3)GlcNAc(b1-3)Gal(b1-4)GlcNAc(b1-3)Gal(b1-4)GlcNAc(b1-2)[Gal(b1-3)GlcNAc(b1-3)Gal(b1-4)GlcNAc(b1-3)Gal(b1-4)GlcNAc(b1-6)]Man(a1-6)[Gal(b1-3)GlcNAc(b1-3)Gal(b1-4)GlcNAc(b1-3)Gal(b1-4)GlcNAc(b1-2)Man(a1-3)]Man(b1-4)GlcNAc(b1-4)[Fuc(a1-6)]GlcNAc
Method in brief: as §1

[19] = target: Gal(b1-3)GlcNAc(b1-3)Gal(b1-4)[Fuc(a1-3)]GlcNAc(b1-6)[Gal(b1-3)GlcNAc(b1-3)]Gal(b1-4)Glc
Method in brief: as §1

[20] = target: Gal(b1-4)GlcNAc(b1-2)Man(a1-3)[GlcNAc(b1-4)][Gal(b1-4)GlcNAc(b1-2)Man(a1-6)]Man(b1-4)GlcNAc(b1-4)GlcNAc
Method in brief: as §1

[21] = target: Gal(b1-4)GlcNAc(b1-3)Gal(b1-4)GlcNAc(b1-3)Gal(b1-4)GlcNAc(b1-2)Man(a1-3)[Gal(b1-4)GlcNAc(b1-3)Gal(b1-4)GlcNAc(b1-3)Gal(b1-4)GlcNAc(b1-2)Man(a1-6)]Man(b1-4)GlcNAc(b1-4)[Fuc(a1-6)]GlcNAc
Method in brief: as §1

[22] = target: Gal(b1-4)GlcNAc(b1-3)Gal(b1-4)GlcNAc(b1-3)Gal(b1-4)GlcNAc(b1-2)[Gal(b1-4)GlcNAc(b1-3)Gal(b1-4)GlcNAc(b1-3)Gal(b1-4)GlcNAc(b1-6)]Man(a1-6)[Gal(b1-4)GlcNAc(b1-3)Gal(b1-4)GlcNAc(b1-3)Gal(b1-4)GlcNAc(b1-2)Man(a1-3)]Man(b1-4)GlcNAc(b1-4)[Fuc(a1-6)]GlcNAc
Method in brief: as §1

[23] = target: Gal(b1-4)GlcNAc(b1-3)Gal(b1-4)GlcNAc(b1-3)Gal(b1-4)GlcNAc(b1-3)Gal(b1-4)GlcNAc(b1-3)Gal(b1-4)GlcNAc(b1-2)Man(a1-3)[Gal(b1-4)GlcNAc(b1-3)Gal(b1-4)GlcNAc(b1-3)Gal(b1-4)GlcNAc(b1-3)Gal(b1-4)GlcNAc(b1-3)Gal(b1-4)GlcNAc(b1-2)Man(a1-6)]Man(b1-4)GlcNAc(b1-4)[Fuc(a1-6)]GlcNAc
Method in brief: as §1

[24] = target: Gal(b1-4)GlcNAc(b1-3)Gal(b1-4)GlcNAc(b1-3)GalNAc
Method in brief: as §1

[25] = target: Gal(b1-6)Gal
Method in brief: as §1

[26] = target: Gal3S(b1-3)[Fuc(a1-4)]GlcNAc
Method in brief: as §1

[27] = target: Gal6S(b1-3)GlcNAc
Method in brief: as §1

[28] = target: Gal6S(b1-4)Glc6S
Method in brief: as §1

[29] = target: GalNAc3S(b1-4)GlcNAc3S
Method in brief: as §1

[30] = target: GlcNAc(a1-3)Gal(b1-4)GlcNAc
Method in brief: as §1

[31] = target: GlcNAc(a1-4)Gal(b1-4)GalNAc
Method in brief: as §1

[32] = target: GlcNAc(a1-4)Gal(b1-4)GlcNAc(b1-3)Gal(b1-4)GlcNAc
Method in brief: as §1

[33] = target: GlcNAc(b1-3)Gal(b1-4)GlcNAc(b1-3)[GlcNAc(b1-3)Gal(b1-4)GlcNAc(b1-3)]GalNAc
Method in brief: as §1

[34] = target: GlcNAc(b1-4)GlcNAc(b1-4)GlcNAc(b1-4)GlcNAc(b1-4)GlcNAc
Method in brief: as §1

[35] = target: Kdn(a2-6)Gal(b1-4)GlcNAc
Method in brief: as §1

[36] = target: Man(a1-2)Man(a1-3)[Man(a1-2)Man(a1-6)]Man(a1-6)[Man(a1-2)Man(a1-2)Man(a1-3)]Man
Method in brief: as §1

[37] = target: Neu5Ac(a2-3)Gal(b1-3)[GlcNAc(b1-6)]GalNAc
Method in brief: as §1

[38] = target: Neu5Ac(a2-3)Gal(b1-3)[Neu5Ac(a2-6)]GlcNAc(b1-3)[Fuc(a1-3)[Gal(b1-4)]GlcNAc(b1-6)]Gal(b1-4)Glc
Method in brief: as §1

[39] = target: Neu5Ac(a2-3)Gal(b1-4)GlcNAc
Method in brief: as §1

[40] = target: Neu5Ac(a2-3)Gal(b1-4)GlcNAc(b1-6)[Neu5Ac(a2-3)Gal(b1-3)]GalNAc
Method in brief: as §1

[41] = target: Neu5Ac(a2-3)Gal(b1-4)[Fuc(a1-3)]GlcNAc(b1-6)[Gal(b1-3)]GalNAc
Method in brief: as §1

[42] = target: Neu5Ac(a2-6)Gal(b1-4)GlcNAc
Method in brief: as §1

[43] = target: Neu5Ac(a2-6)Gal(b1-4)GlcNAc(b1-2)Man(a1-3)[Man(a1-6)]Man(b1-4)GlcNAc(b1-4)GlcNAc
Method in brief: as §1

[44] = target: Neu5Ac(a2-6)Gal(b1-4)GlcNAc(b1-3)Gal(b1-4)[Fuc(a1-3)]GlcNAc(b1-3)Gal(b1-4)[Fuc(a1-3)]GlcNAc
Method in brief: as §1

[45] = target: Neu5Ac(a2-6)Gal(b1-4)GlcNAc6S
Method in brief: as §1

[46] = target: Neu5Ac(a2-6)GlcNAc(b1-4)GlcNAc(b1-4)GlcNAc
Method in brief: as §1

[47] = target: Neu5Ac(a2-8)Neu5Ac(a2-8)Neu5Ac
Method in brief: as §1

B1: CpGal16 (Clavelina picta) (protein)
chain: MAKMITNYVGKRIECIMVATDMMSTVFSLASATGDLPFYINFRQRENSIVMNTRVHGKWQYEKSQSSGGMNFYEPFRLVVEVRPSVFKVTVSTMGEEDGITFNLQYSQITIKPDEIVAMHLGYCNLRSELLVTDL
glycan array binding signal (z-score) [1]: 2.93 | glycan array binding signal (z-score) [2]: 3.11 | glycan array binding signal (z-score) [3]: 2.79 | glycan array binding signal (z-score) [4]: -0.402 | glycan array binding signal (z-score) [5]: -0.394 | glycan array binding signal (z-score) [6]: 3.43 | glycan array binding signal (z-score) [7]: -0.113 | glycan array binding signal (z-score) [8]: -0.434 | glycan array binding signal (z-score) [9]: 3.13 | glycan array binding signal (z-score) [10]: 0.044 | glycan array binding signal (z-score) [11]: 2.86 | glycan array binding signal (z-score) [12]: -0.265 | glycan array binding signal (z-score) [13]: -0.202 | glycan array binding signal (z-score) [14]: 0.015 | glycan array binding signal (z-score) [15]: 2.87 | glycan array binding signal (z-score) [16]: 3.83 | glycan array binding signal (z-score) [17]: 3.99 | glycan array binding signal (z-score) [18]: 4.48 | glycan array binding signal (z-score) [19]: 3.33 | glycan array binding signal (z-score) [20]: -0.358 | glycan array binding signal (z-score) [21]: 0.953 | glycan array binding signal (z-score) [22]: 1.44 | glycan array binding signal (z-score) [23]: 1.28 | glycan array binding signal (z-score) [24]: -0.168 | glycan array binding signal (z-score) [25]: -0.407 | glycan array binding signal (z-score) [26]: -0.266 | glycan array binding signal (z-score) [27]: -0.282 | glycan array binding signal (z-score) [28]: -0.12 | glycan array binding signal (z-score) [29]: 0.397 | glycan array binding signal (z-score) [30]: -0.249 | glycan array binding signal (z-score) [31]: -0.312 | glycan array binding signal (z-score) [32]: -0.32 | glycan array binding signal (z-score) [33]: -0.168 | glycan array binding signal (z-score) [34]: -0.348 | glycan array binding signal (z-score) [35]: -0.352 | glycan array binding signal (z-score) [36]: -0.232 | glycan array binding signal (z-score) [37]: -0.388 | glycan array binding signal (z-score) [38]: -0.357 | glycan array binding signal (z-score) [39]: -0.378 | glycan array binding signal (z-score) [40]: -0.324 | glycan array binding signal (z-score) [41]: 0.134 | glycan array binding signal (z-score) [42]: -0.456 | glycan array binding signal (z-score) [43]: -0.395 | glycan array binding signal (z-score) [44]: -0.419 | glycan array binding signal (z-score) [45]: -0.303 | glycan array binding signal (z-score) [46]: -0.261 | glycan array binding signal (z-score) [47]: -0.39

— the supplement of paper PMC8728848
